# Pf Dd2 inh = inhibitors of Plasmodium falciparum Dd2 growth. P. falciparum Dd2 growth, SYBR Green, 72 h. Potency, µM (doses to about 28.9 µM), for the others: top-dose activity, negative = inhibition, usual class: inhibitors. 120,000 tested, 4.3% active. AID 1347417; active = well fitted inhibition curve with a large enough effect;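 note: plate controls were DMSO vehicle for no effect and reference drug for full effect; nearly all actives have a fitted effect of over 65% in size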
#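 Readout: SYBR Green fluorescence, 485 nm excitation, 535 nm emission, after ~16 h lysis at 37C. Before that, Dd2-infected red cells (2.5% hematocrit) grew 72 h with compound, 29 uM top final concentration.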
# * marks the source's active call; other numbers are inactive results; i = inactive; [ ] = remark or other dose. This is one part of a sample in which hits are shown more often than they occur. Potency is the fitted concentration of half-maximal effect.
SMILES,Pf Dd2 inh
Cc1nn(-c2ccccc2)c(OC(=O)c2ccccc2F)c1S(=O)(=O)c1ccccc1,10.5%
COCCn1cnc2ccc(-c3cccc(O)c3)nc2c1=O,-7.9%[44.1 µM]
Cc1ccc(C)c(S(=O)(=O)c2nnn3c2nc(N2CCOCC2)c2ccccc23)c1,-26.8%
O=C(O)c1ccc(C2CCCN(C(=O)CSCC3CC3)C2)cc1 (centres undefined),2.4%
CCN(CC)S(=O)(=O)c1ccc(C(=O)NCCSc2c(-c3ccccc3)[nH]c3ccccc23)cc1,11.2µM*
Cn1cc(CN2CCOc3cc([S+](=O)([O-])Nc4ccccc4)ccc3C2)cn1,i
COc1ncccc1-c1cc2c(nc1-c1ccccc1)nc(C(=O)NCCN(C)C)n2C,i
COc1ccc(Nc2oc(-c3ccc(COc4ccccc4)o3)nc2C#N)cc1,-4.9%
Cc1ccc(CCNC(=O)C2CC(=O)N(CCc3ccccc3)C2)cc1 (centres undefined),5.1%
O=C(Cn1cc(SCc2c(F)cccc2Cl)c2ccccc21)N1CCCC1,-13.2%
COc1ccc(C(=O)N2CC[C@@H](CC(=O)O)[C@@H](CCN3CCC[C@H]3C(N)=O)C2)cc1,15.9%[44.1 µM]
COc1ccc(CCC(=O)NCCc2csc(-c3ccc(C(F)(F)F)cc3)n2)cc1,45.5%
O=C(O)c1ccc(C2Nc3ccccc3-c3nnc(SCc4ccc(Cl)cc4)nc3O2)cc1 (centres undefined),35.7%
CCc1nnc(SCc2ccc(F)cc2Cl)c2cc3sc(C)cc3n12,14.9%
CCOC(=O)C1CCCN(S(=O)(=O)c2cc3c4c(c2)CC(=O)N4CCC3)C1 (centres undefined),-8.7%
COCCOc1ccc2c(n1)CCN(C(=O)c1ccc(OC)nc1)C2,-10.0%
COc1cccc(NC(=O)C(Cc2ccccc2)NS(=O)(=O)c2ccc3c(c2)c(=O)n(C)c(=O)n3C)c1 (centres undefined),i
O=C(Cc1ccc(F)cc1)N1CCC(c2nc3c(nnn3Cc3ccc(Cl)cc3)c(=O)[nH]2)CC1,14.1µM*
Cc1cc2oc(=O)c(CC(=O)NCCc3ccccc3)c(C)c2c2occ(C(C)(C)C)c12,-5.0%
NC(=O)c1ccccc1NC(=O)C1CCCN(c2ncnc3onc(-c4ccc(F)cc4)c23)C1 (centres undefined),-17.3%
CC(C)NC(=O)NC[C@H]1O[C@@H](CC(=O)N2CCN(c3ccccc3)CC2)[C@H](O)[C@@H]1O,19.7%[44.1 µM]
c1cc2nc(C3CCN(C4CCCCC4)C3)[nH]c2cn1 (centres undefined),31.1%[44.1 µM]
O=C1CC(c2ccccc2)N(C(=O)CNS(=O)(=O)c2ccc3c(c2)OCCO3)CCCCCN1 (centres undefined),i
O=C1CC2CCCC(C1)N2C(=O)c1ccccc1Cl,-20.9%[44.1 µM]
COc1ccc(OCC(=O)NCc2ccc3c(c2)CCN3C(=O)c2ccccc2)cc1,-4.0%
SMILES,Pf Dd2 inh
Cc1cc(-n2c(C)nc3ccccc3c2=O)ccc1NC(=O)c1cccc([N+](=O)[O-])c1,8.91µM*
Cc1cc(C)c(CNC(=O)c2nc(-c3ccccc3)cc3c2ccn3C(C)C)c(=O)[nH]1,i
CC(Cc1ccncc1)Nc1nccc(-c2cnn(-c3ccccc3F)c2)n1 (centres undefined),5.01µM*
Cc1ccc(C)c(NC(=O)N2CCN(C)c3ncccc32)c1,9.2%
CC1=C[C@@H](CNS(=O)(=O)c2ccccc2)[C@H](C(C)C)C[C@H]1CC(=O)NCc1ccc(C#N)cc1,4.47µM*
Cc1cc(Cn2cc3c4c(cccc42)[C@H](CC(C)C)N[C@H](C(=O)NCc2ccc(C)o2)C3)no1,12.6µM*
C[S+](=O)([O-])c1ccc(-c2nc(C(=O)NCc3ccc(F)cc3)n3ccccc23)cc1,11.2µM*
CC(C)COc1cc(=O)n2c(c1C(=O)NCc1ccc(C(F)(F)F)cc1)CCCCC2,i
Cc1nc2nncn2c(N2CCN(c3ccccc3)CC2)c1C,i
CC(=O)N1CCc2c(sc3c2c(=O)n(-c2ccc(F)cc2)c(=O)n3Cc2ccc(C#N)cc2)C1,-15.8%
CC(C)(C)C1CCc2nc(NC(=O)Cc3ccccc3)sc2C1 (centres undefined),11.2µM*
CC(=O)Nc1nnc(SCc2cc(=O)c3cccc(Cl)c3[nH]2)s1,-19.3%
CCc1ncc(CN2CCCC(C(=O)Nc3ccccc3-c3ccc(OC)cc3)C2)cn1 (centres undefined),i
O=C1[C@@H]2C[C@@H](O)CN2C2(CN(C3CCCCC3)C2)C(=O)N1Cc1ccccc1F,-24.5%[44.1 µM]
COc1ccc(OC2CCN(C(C)=O)CC2)c(C(=O)NC(C)c2cn(C)nc2C)c1 (centres undefined),-8.8%
Cc1nc(C2CC(O)C2)cc(N2CCC(n3c(=O)[nH]c4ccccc43)CC2)n1 (centres undefined),-12.2%
Cc1nc(N2CCC(NC(=O)c3ccccc3F)CC2)cc(C(F)(F)F)n1,i
OCC1(Cc2cccc(Cl)c2)CCCNC1 (centres undefined),11.2µM*
CCOC(=O)c1ccc(N2C(=O)c3[nH]nc(-c4ccccc4)c3C2c2ccc(CC)cc2)cc1 (centres undefined),10µM*
COc1ccc(OC)c(NC(=O)Cn2cc(C(=O)c3ccccc3)c3ccccc32)c1,i
Cc1cc(C)c(NC(=O)Cn2c(=O)n(Cc3ccccc3)c(=O)c3c(C)c(C(=O)N(C)C)sc32)c(C)c1,-26.7%
Cc1nc2c(c(-c3ccc(O)cc3)n1)CN(Cc1ccccc1)CC2,i
O=C(NC1CC1)[C@@H]1C[C@H](Oc2cccnc2)CN1C(=O)Cc1ccccc1,13.1%
Cc1ccc(-c2nnc(SCC(=O)NC3CCCC3)nc2-c2ccc(C)cc2)cc1,5.01µM*
CN(CC1(C)CCOCC1)C(=O)NC1CCCC1,8.1%

# Screening results deposited in PubChem by National Center for Advancing Translational Sciences (NCATS).
